Laboratory results as given in PubChem BioAssay (EPA / NIEHS).
Activity calls are given as the source filed them. The calls were made as follows: active = hit-call score of the fitted dose curve at least 0.9, where 1 is the maximum; inactive = score below 0.9.

The compounds below were run on Bcl-2 (BID) gene, BID (gene 637) (assay: LTEA_HepaRG_BID: Life Technologies and Expression Analysis (LTEA) Assay for Bcl-2 (BID) gene using HepaRG (AID 2283476)). Conditions: mRNA level, 48 h; actives raise or lower the signal.
Procedure: LTEA_HepaRG is a cell based, multiplexed-readout assay that uses HepaRG, a human liver cell line, with measurements taken at 48 hours after chemical dosing on a 96-well plate.LTEA_HepaRG_BID is one of 102 assay component(s) measured in the LTEA HepaRG cell culture assay. It is a marker of Cell proliferation, survival, death.Data from the assay component LTEA_HepaRG_BID was analyzed into 1 endpoint. This assay endpoint, LTEA_HepaRG_BID, was analyzed with bidirectional fitting relative to DMSO as the negative control and baseline of activity. Using a type of inducible reporter, measures of mRNA induction for gain or loss-of-signal activity can be used to understand regulation of transcription factor activity. To generalize the intended target to other relatable targets, this assay endpoint is annotated to the cell cycle intended target family, where the subfamily is Cell proliferation, survival, death.
A total of 1060 chemcials from the ToxCast library were tested in eight-point concentration-response experiments. Cell culture and cytotoxicity assays were conducted at Thermo Fisher Scientific's Custom Services facility (Madison, WI). A single lot of human HepaRG cells (Thermo Fisher Scientific, Frederick, MD) was used for the cell culture experiments. 96-well format collagen type I coated plates of human HepaRG cells were prepared using established methods. Briefly, cryopreserved HepaRG cells were thawed, plated at a density of approximately 100,000 cells/well in HepaRG Thaw, Plate, and General Purpose media (HPRG770, Thermo Fisher Scientific), and incubated for 48 hours. 0.5% DMSO was selected as vehicle control to balance the requisite need of DMSO in HepaRG cultures to maintain differentiation (for example, baseline metabolism, proportions of hepatocytes vs. cholangiocytes), while enabling further hepatic receptor pathway activation (for example, PXR and CAR) in response to chemical exposure. 48 hours after plating, the culture medium was replaced with HepaRG Serum-Free Incudtion Media. Cells were exposed to each test chemical in duplicate and maintained in CO2 incubators for another 48 hours. Chemical plates were thawed to room temperature and 200x concentrations of treatment groups were prepared. 8-point conentration-reponse curves were made with the highest exposure at 100 uM, followed by half-log dilutions, all in 0.5% DMSO. Each test plate contained variouse controls, induction positive controls (1mM phenobarbital), cytotoxicity positive controls ([…] aflatoxin B1), vehicle controls (0.5% DMSO), and total lysis controls (0.5% DMSO). Cell morphology images were taken using an Essen IncuCyte FLR automated microscope, with six 96-well plates imaged in about 24 minutes. Images were captured and exported and JPEG files. Spent culture media was transfered to black-well plates for the LDH assay, and remaining media was sorted at -80 C for later use. Cells were treated with RLT buffer and frozen until shipped for gene expression analysis. Total RNA was isolated from the cell suspension in 75 uL of Buffer RLT (Qiagen, Germantown, MD 20874) by Quintiles/Expression Analysis (Durham, NC) using a custom isolation procedure. Total RNA from each plate well was transferred to a preamplification plate. Fluidigm's 96.96 Dynamic ArrayTM (Fluidigm, Amsterdam, the Netherlands) technology was used for gene expression analyses by quantitative reverse transcription polymerase chain reaction (qRT-PCR, performed by Quintiles/Expression Analysis, Durham, NC)89. Standard TaqManTM Assays (Applied Biosystems/ThermoFisher Scientific, Foster City, CA) were used to assess the expression of 93 genes selected based on their selectivity and sensitivity to important hepatic receptors known to be modulated by environmental chemicals; importance in human hepatocyte functionality; and hepatotoxicity. […]

Compound	outcome	AC50
CNC(=O)ON=C(C)SC	inactive	–
CCCOc1nn(C(=O)NS(=O)(=O)c2ccccc2C(=O)OC)c(=O)n1C	inactive	–
CC(=NC#N)N(C)Cc1ccc(Cl)nc1	inactive	–
CCNc1nc(Cl)nc(NC(C)(C)C#N)n1	inactive	–
CN(C)NC(=O)CCC(=O)O	inactive	–
CCCOCC(=Nc1ccc(Cl)cc1C(F)(F)F)n1ccnc1	inactive	–
CCOP(=O)(NC(C)C)Oc1ccc(SC)c(C)c1 (stereo not given)	inactive	–
CCCSP(=O)(OCC)Oc1ccc(Br)cc1Cl (stereo not given)	inactive	–
CC(C)[C@H](C(=O)O[C@H](C#N)c1cccc(Oc2ccccc2)c1)c1ccc(Cl)cc1	inactive	–
COc1cc(OC)nc(Sc2cccc(Cl)c2C(=O)O)n1	inactive	–
CNC(=O)ON=C(SC)C(=O)N(C)C	inactive	–
CSc1nc(NC(C)C)nc(NC(C)C)n1	inactive	–
COP(=O)(NC(C)=O)SC (stereo not given)	inactive	–
CN(C)[C@@H]1C(=O)C(C(N)=O)=C(O)[C@@]2(O)C(=O)C3=C(O)c4c(O)cccc4[C@@](C)(O)[C@H]3[C@H](O)[C@@H]12	inactive	–
COP(=O)(OC)C(O)C(Cl)(Cl)Cl (stereo not given)	–	0.155 µM (active)
CC(C)N(C(=O)SCC(Cl)=C(Cl)Cl)C(C)C	inactive	–
CCc1cnc(C2=NC(C)(C(C)C)C(=O)N2)c(C(=O)O)c1 (stereo not given)	inactive	–
S=C1NCCN1	inactive	–
CC(Oc1cccc(Cl)c1)C(=O)O (stereo not given)	inactive	–
CCC(=NOC/C=C/Cl)C1=C(O)CC(C2CCOCC2)CC1=O (stereo not given)	inactive	–

Compound	outcome	AC50
C[Si](Cn1cncn1)(c1ccc(F)cc1)c1ccc(F)cc1	–	50 µM (active)
Cc1cc(C2CC2)nc(Nc2ccccc2)n1	inactive	–
COP(=O)(OC)SCn1c(=O)oc2cc(Cl)cnc21	–	0.00316 µM (active)
C#CC(C)(C)NC(=O)c1cc(Cl)cc(Cl)c1	inactive	–
CC[C@H](C)[C@H]1O[C@]2(C=C[C@@H]1C)C[C@@H]1C[C@@H](C/C=C(\C)[C@@H](O[C@H]3C[C@H](OC)[C@@H](O[C@H]4C[C@H](OC)[C@@H](NC)[C@H](C)O4)[C@H](C)O3)[C@@H](C)/C=C/C=C3\CO[C@@H]4[C@H](O)C(C)=C[C@@H](C(=O)O1)[C@]34O)O2	–	25 µM (active)
CC(C)=CC1C(C(=O)OCN2C(=O)C3=C(CCCC3)C2=O)C1(C)C (stereo not given)	inactive	–
CC(C1CC1)C(O)(Cn1cncn1)c1ccc(Cl)cc1 (stereo not given)	inactive	–
O=C(O)c1cc(Oc2ccc(C(F)(F)F)cc2Cl)ccc1[N+](=O)[O-]	inactive	–
CCOC(=O)CC(SP(=O)(OC)OC)C(=O)OCC (stereo not given)	inactive	–
CC1(C(=O)Nc2ccc(O)c(Cl)c2Cl)CCCCC1	inactive	–
CCCCOC(=O)c1ccccc1C(=O)O	inactive	–
CCC(=O)Nc1ccc(Cl)c(Cl)c1	inactive	–
COP(=O)(OC)OC(Br)C(Cl)(Cl)Br (stereo not given)	inactive	–
CCOP(=S)(OCC)Oc1ccc([N+](=O)[O-])cc1	inactive	–
Cc1ccn2nc(S(=O)(=O)Nc3c(F)cccc3F)nc2n1	inactive	–
CCCSP(=O)(OCC)SCCC	inactive	–
O=c1ccc(=O)[nH][nH]1	inactive	–
CCOP(=S)(Oc1cnc(C(C)(C)C)nc1)OC(C)C (stereo not given)	inactive	–
CSC1=N[C@@](C)(c2ccccc2)C(=O)N1Nc1ccccc1	inactive	–
CCOP(=S)(OCC)Oc1cc(C)nc(C(C)C)n1	inactive	–
